Among all 370,000 compounds or so, about 100 (0.027%) were called active. The call rests on the fitted dose curve; in most records, active means well fitted inhibition curve with a large enough effect in the polarisation, with a control signal flat; inconclusive means small, poorly fitted or top-dose-only effect, or effect the other way, or a change in a side signal; inactive means no such curve, though single readings can be large or run the other way; the % refers to the polarisation. Shown is part of a subset that was picked to be rich in actives. Where a call stands in place of a potency, no number is given.
Target: Transcriptional regulator ERG (Homo sapiens) (UniProt P11308)
Assay: qHTS for Small Molecule Inhibitors of the ERG Ets/DNA interaction
Conditions: fluorescence polarization, His-ERG Ets domain / labelled DNA; series mostly up to 76.9 µM
Description: The Ets family of proteins is a family of ~30 conserved transcription factors defined by the presence of an ~85 amino acid domain referred to as the Ets domain, which mediates sequence-specific DNA binding to a core DNA element GGAA/T.The Ets family member ERG has been linked to several neoplasms. […] More extensive studies of the effects of over-expression of ERG in prostate cells have recently been carried out and have shown that over-expression of ERG results in increased invasion. […] We will carry out a high throughout screen to identify inhibitors of the interaction between ERG and DNA using a fluorescence polarization (FP) assay with a His-tagged ERG Ets domain and fluorescently-labeled DNA probes to develop small molecule inhibitors of this interaction as probes to test this hypothesis and lay the groundwork for the development of targeted therapies against ERG. NIH Molecular Libraries Probe Production Network [MLPCN] NIH Chemical Genomics Center [NCGC] Grant: NS066464 PI Name: John Bushweller, University of Virgina
1.5 ul of protein solution (1 uM ERG domain in 300mM KCl, 50mM Tris-HCl, 1mM EDTA, 1mM DTT, pH 7.5); 20 nl Control plate and compound library plate; 1.5 ul mixture of 5 nM Fluorescein-DNA and 100nM Texas-615-DNA solution in same buffer as above solution; measure fluorescence polarization sequentially for fluorescein (Excitation = 480 nm, Emission = 535s, 535p nm) and Texas red (Excitation = 555 nm, Emission = 632s, 632p nm).
Potency means the concentration at half of the fitted maximal effect.

Transcriptional regulator ERG (Homo sapiens), sequence (P11308 whole entry, looked up): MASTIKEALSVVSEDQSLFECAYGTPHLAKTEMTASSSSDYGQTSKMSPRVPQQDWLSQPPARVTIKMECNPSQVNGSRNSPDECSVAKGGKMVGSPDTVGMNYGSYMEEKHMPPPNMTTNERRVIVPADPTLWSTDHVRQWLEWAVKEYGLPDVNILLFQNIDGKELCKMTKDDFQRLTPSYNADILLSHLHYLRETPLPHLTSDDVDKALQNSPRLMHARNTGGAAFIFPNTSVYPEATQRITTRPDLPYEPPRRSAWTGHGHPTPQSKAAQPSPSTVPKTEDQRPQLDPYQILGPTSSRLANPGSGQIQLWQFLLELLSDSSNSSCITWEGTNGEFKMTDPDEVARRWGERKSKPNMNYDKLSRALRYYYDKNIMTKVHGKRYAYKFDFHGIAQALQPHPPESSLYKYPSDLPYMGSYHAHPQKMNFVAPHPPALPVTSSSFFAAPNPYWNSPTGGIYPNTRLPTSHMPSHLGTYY

Row | SMILES | Potency
1 | CCC(=O)N1CCc2cc(S(=O)(=O)NCCC(=O)Nc3cccc(C)c3C)ccc21 | inactive
2 | Cc1ccc(S(=O)(=O)NCc2nc3nc(C)cc(C)n3n2)cc1 | inactive
3 | CCN(CC)CCCC(C)n1c2nc(=O)[nH]c(=O)c-2nc2cc(Cl)ccc21 (stereo unspecified) | 35.5 µM (active)
4 | CC(=O)Nc1cccc(NC(=O)CSc2nccn2Cc2ccc3c(c2)OCO3)c1 | inactive
5 | Cc1cc(O)c(C(c2ccccc2)N2CCN(c3ccccc3F)CC2)c(=O)n1Cc1ccco1 (stereo unspecified) | inactive
6 | O=C(NCCc1ccc(Cl)cc1)c1ccc2nc(CCc3ccccc3)oc2c1 | inactive
7 | CCC(=O)N1CCc2cc(Br)cc(S(=O)(=O)Nc3ccc(C)cc3C)c21 | inactive
8 | Cc1nnc(N2CCC(C(=O)Nc3ccc(F)cc3)CC2)c2nn(-c3ccc(Cl)cc3)c(C)c12 | inactive
9 | Cc1cc(C(=O)Nc2cccc(C(F)(F)F)c2)c2c(C)nn(-c3cccc(F)c3)c2n1 | inactive
10 | CCc1nnc2c3ccccc3nc(N3CCN(c4ccc(C)cc4C)CC3)n12 | inactive
11 | Cc1cc(C)c(NC(=O)CN2C(=O)c3cccnc3Oc3ccc(Cl)cc32)c(C)c1 | inactive
12 | O=C(CCc1ccccc1)NCc1ccc2c(c1)CCN2C(=O)c1ccccc1 | inactive
13 | CCOC(=O)c1cccc(NC(=O)C(Cc2ccccc2)NS(=O)(=O)c2cccc3nsnc23)c1 (stereo unspecified) | inactive
14 | CC(C)CCNC(=O)CSc1nc2ccccc2nc1Cc1ccc(Cl)cc1 | inactive
15 | CCN(CCCNC(=O)c1cc(Nc2ccc(OC)cc2)nc2ccccc12)c1cccc(C)c1 | inactive
16 | COc1ccc(-c2nc(CS(=O)CC(=O)NCc3ccccn3)c(C)o2)cc1 (stereo unspecified) | 35.5 µM (active)
17 | Cc1ccc(C(=O)N2CCc3cc(CNC(=O)c4ccc(Br)cc4)ccc32)cc1 | inactive
18 | Cc1ccc(N2CC(NC(=O)Cc3cccs3)CC2=O)cc1 (stereo unspecified) | inactive
19 | Cc1ccc(NC(=O)CSc2nc3c(c(=O)[nH]2)CN(Cc2ccc4c(c2)OCO4)CC3)cc1C | inactive

Row | SMILES | Potency
20 | Cc1ccc(C(=O)Nc2ccc3[nH]c(=O)c(=O)[nH]c3c2)cc1 | inactive
21 | CCOc1ccc(-c2cc3nc(C4CCN(C(=O)OC(C)(C)C)CC4)c(C(=O)Nc4ccc(C(=O)OC)cc4)cn3n2)cc1 | inactive
22 | Cc1cc(C(=O)COC(=O)CNC(=O)c2ccc(F)cc2)c(C)n1Cc1ccco1 | inactive
23 | Cc1ccccc1-c1nc2scc(CCNC(=O)C(=O)Nc3ccc(F)cc3F)n2n1 | inactive
24 | CC1=C(C(=O)N2CCN(c3cccc(C(F)(F)F)c3)CC2)C2(CCCCC2)OC1=O | inactive
25 | Cc1cc(C)nc(NS(=O)(=O)c2ccc(NC(=O)c3cc(=O)c4ccc(C)c(C)c4o3)cc2)n1 | inactive
26 | COc1ccc(-c2nc(CS(=O)CC(=O)NCc3cccnc3)c(C)o2)cc1OC (stereo unspecified) | inactive
27 | COc1cc(C(=O)Nc2ccc(OCc3cc(=O)n4ccc(C)cc4n3)cc2)cc(OC)c1OC | inactive
28 | CCc1ccccc1NC(=O)c1sc2nc3c(cc2c1N)CN(Cc1ccccc1)CC3 | inactive
29 | O=C(CNC(=O)c1ccco1)OCC(=O)c1ccccc1 | inactive
30 | Cc1cccc(NC(=O)CSc2nnc(CNC(=O)c3cccc(C)c3)n2-c2ccccc2)c1 | inactive
31 | CC(C)(C)c1ccc(C(=O)Nc2ccc3c(c2)CCCN3C(=O)c2cccs2)cc1 | inactive
32 | CC(C)c1ccc(NC(=O)CN(C)S(=O)(=O)c2ccc3c(c2)c(=O)n(C)c(=O)n3C)cc1 | inactive
33 | CCOc1ccccc1C(=O)NCc1ccc2c(c1)CCN2C(=O)c1ccc(F)cc1 | inactive
34 | CCCn1c2ccccc2c2cnn(CC(=O)N3CCCC(C(=O)OCC)C3)c(=O)c21 (stereo unspecified) | inactive
35 | CCN(CCCNC(=O)Cn1ncc2c3ccccc3n(C)c2c1=O)Cc1ccccc1 | inactive
36 | Cc1nnc(SCc2cc(=O)c3cc(F)ccc3[nH]2)n1C | inactive
37 | CCOc1ccc(C(=O)/C=C/c2cn(CC(O)CN3CCCCCC3)c3ccccc23)cc1 (stereo unspecified) | inactive
38 | CCS(=O)(=O)N1CCC(n2c(C)nc3cccnc32)CC1 | inactive

Row | SMILES | Potency
39 | CCCCc1nn2c(=O)cc(COC(=O)c3ccc(NC(=O)c4ccccc4C)cc3)nc2s1 | inactive
40 | Cc1ccc(-n2ncc(C(=O)N(C)Cc3ccccc3)c2-n2cccc2)cc1 | inactive
41 | CCCn1c(NCc2ccccc2F)nc2ccccc21 | inactive
42 | O=C(CSc1nc(Nc2ccc(F)c(F)c2)c2ccccc2n1)c1ccc(Cl)cc1 | inactive
43 | O=C(NC1CC(=O)N(c2ccc(F)cc2)C1)c1cccs1 (stereo unspecified) | inactive
44 | Cc1ccc(C)c(N2CCN(C(=O)Cn3ncc4c(=O)oc5ccc(C)cc5c43)CC2)c1 | inactive
45 | COc1ccc(OC)c(CNC(=O)CN2C(=O)CCn3nc(-c4cn(C)c5ccccc45)cc32)c1 | inactive
46 | Cc1sc(C2C(C#N)=C(N)N(c3cccc(Cl)c3)C3=C2C(=O)CCC3)cc1CN1CCOCC1 (stereo unspecified) | inactive
47 | Cc1ccc(-c2nnc(Nc3ccc(OCC(N)=O)cc3)c3ccccc23)cc1S(=O)(=O)NCC1CCCO1 (stereo unspecified) | inactive
48 | COc1ccc(-c2cccc(NS(=O)(=O)c3cc(C)c(OC)c(C)c3C)c2)nn1 | inactive
49 | Cc1nn2c(=O)cc(COC(=O)CNC(=O)c3ccc(F)cc3)nc2s1 | inactive
50 | Cc1c(NC(=O)Nc2ccc(F)c(Cl)c2)c(=O)n(-c2ccccc2)n1C | inactive
51 | CCc1ccc(CN(Cc2ccco2)C(=O)c2ccccc2Cl)cc1 | inactive
52 | O=C(CN1CCN(Cc2ccc(Cl)cc2)C1=O)NCc1ccc(F)cc1 | inactive
53 | COc1ccc(CCNC(=O)c2ccc(CSCc3ccc(C)cc3)o2)cc1OC | inactive
54 | Cc1ccc(NC(=O)CSc2nc3ccccc3c3nc(CCn4cncc4C)nn23)cc1F | inactive
55 | COc1ccc(CNC(=O)CS(=O)Cc2nc(-c3cccc(C)c3)oc2C)cc1 (stereo unspecified) | inactive
56 | CCc1ccc(S(=O)(=O)c2nnn3c2nc(N2CCN(CC)CC2)c2sccc23)cc1 | inactive

From PubChem BioAssay AID624246 (National Center for Advancing Translational Sciences (NCATS), 2012)
